Experimental findings from ChEMBL document CHEMBL4513146, “CO-ADD screening of Karazin Kharkiv National University (Ukraine) compounds” are described below.

Entries with a potency or affinity are not part of this list.

In the experiment the test system is Staphylococcus aureus. As to conditions: Concentration 32 ug.mL-1;; ASSAY_TEST Inhibition of Bacterial Growth; detection method Absorption (OD600); MEDIA CAMHB; plate type 384well; NBS; CORNING #3640; time 18 hr.
The term Inhibition denotes the drop in the measured response relative to a control, in per cent. As for `Cc1ccc(NC(=O)Cn2c(=O)c3nnc(C(C)C)n3c3ccccc32)c(C)c1`, the Inhibition is 15.48%.

`Cc1ccc(Sc2nccn3c(=O)n(CC(=O)Nc4cccc(Br)c4)nc23)c(C)c1`: the Inhibition was -7.2%.

With `Cc1cc(C)cc(Nc2nc(C)cc3nn(CC(=O)Nc4cccc(Cl)c4)c(=O)n23)c1`, the Inhibition came out at 6.53%.

Turning to `Cc1ccc(Oc2nccn3c(=O)n(CC(=O)N4CCN(c5ccccc5F)CC4)nc23)cc1`, the Inhibition amounted to 10.22%.

As for `Cc1nnc2c(S(=O)(=O)N(Cc3ccccc3F)c3cc(F)cc(F)c3)cccn12`, the Inhibition is given as -8.28%.

Regarding `O=c1n(Cc2nc(-c3ccc4c(c3)OCO4)no2)nc2ccc(-c3ccccc3)nn12`, the Inhibition is -9.1%.

Consider `CC(C)c1ccc(Oc2nc3ccccc3n3c(=O)n(CC(=O)Nc4ccc5c(c4)OCO5)nc23)cc1`, for which the Inhibition turned out to be 7.37%.

Take `Cc1cc2nn(CC(=O)Nc3ccccc3F)c(=O)n2c(Nc2ccc(C)c(F)c2)n1`: the Inhibition is listed as -7.63%.

With `Cc1ccc(NC(=O)Cn2nc3ccc(SCc4ccc(Cl)cc4)nn3c2=O)c(C)c1`, the Inhibition is -11.8%.

On to `Cc1ccccc1Oc1nccn2c(=O)n(CC(=O)Nc3ccc(C#N)cc3)nc12`, for which the Inhibition is given as 8.67%.

For `Cc1ccc(-c2cc3c4nn(CC(=O)Nc5ccc6c(c5)OCO6)c(=O)n4ccn3n2)cc1C`, the Inhibition is given as -8.73%.

`COc1cccc(Sc2nc3ccccc3n3c(=O)n(CC(=O)Nc4ccc(C)c(C)c4)nc23)c1`: the Inhibition is on record as 2.16%.

Consider `CCCCN(CC)C(=O)CSc1nnc2c(=O)n(Cc3ccccc3F)ccn12`, for which the Inhibition is 1.71%.

With `Cc1cc2nn(CC(=O)Nc3cc(F)cc(F)c3)c(=O)n2c(Nc2ccc(F)c(C)c2)n1`, the Inhibition came out at 7.29%.
